# Bioassay records as filed in PubChem.
# This is a sample that favours compounds with a hit; in the whole collection about 18% have one here.
# KAT2A inh: inhibitors of human GCN5L2 histone acetyltransferase | Q92830 | GCN5L2 HAT assay, ThioGlo1 CoA-SH fluorescence | Potency, µM (top dose mostly 58.9 µM), most hits filed as inhibitors | actives 0.21% (n = 390,000)
#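 Free CoA generated was detected with ThioGlo1 (50uM) fluorescence at Ex340nm/Em540nm, read immediately and after 20 min at room temperature. Enzyme, 20 nM in HEPES pH 7.5 buffer, saw compounds 15 min before adding 75uM H3(1-25) peptide and 70uM acetyl-CoA.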
# TDP1 block: TDP1 (human) enzyme inhibition | Q9NUW8 | recombinant TDP1, AlphaScreen DNA substrate cleavage | Potency, µM (highest dose often 130 µM), most hits filed as inhibitors | actives 0.28% (n = 350,000); also: nearly all actives have a fitted effect of over 40% in size
# Target sequence (Q9NUW8 whole entry, looked up): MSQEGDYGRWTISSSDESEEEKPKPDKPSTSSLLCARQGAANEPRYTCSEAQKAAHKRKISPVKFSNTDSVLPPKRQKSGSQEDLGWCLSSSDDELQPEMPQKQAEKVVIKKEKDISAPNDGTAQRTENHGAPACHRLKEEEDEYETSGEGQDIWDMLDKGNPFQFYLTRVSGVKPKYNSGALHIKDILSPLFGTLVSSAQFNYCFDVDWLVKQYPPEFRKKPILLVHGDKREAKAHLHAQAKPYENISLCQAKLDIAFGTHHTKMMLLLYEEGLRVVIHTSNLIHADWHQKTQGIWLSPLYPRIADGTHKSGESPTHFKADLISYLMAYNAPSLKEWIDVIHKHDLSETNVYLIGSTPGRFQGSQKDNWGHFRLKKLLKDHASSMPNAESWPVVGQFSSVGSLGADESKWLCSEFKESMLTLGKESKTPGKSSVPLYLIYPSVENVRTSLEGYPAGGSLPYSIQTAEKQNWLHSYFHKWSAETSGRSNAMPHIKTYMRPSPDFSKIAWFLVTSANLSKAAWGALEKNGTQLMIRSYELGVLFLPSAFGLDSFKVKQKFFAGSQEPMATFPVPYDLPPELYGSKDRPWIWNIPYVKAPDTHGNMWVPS
#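 Recombinant E. coli-expressed Tdp1 (1 nM) preincubated with compound 15 min at RT, then 5'-biotin/3'-phosphotyrosine-FITC DNA substrate (15 nM) added for 5 min. AlphaScreen beads (10 ug/ml) added, 10 min RT; tyrosine-FITC cleavage read as signal loss.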
# DT40 TDP1 CPT: DT40-hTDP1 cell growth loss with CPT; Potency, µM (titrated, usually from 46.2 µM), actives largely listed as inhibitors; chicken DT40 Tdp1-/-;hTDP1 cells + 20 nM CPT, ATP luminescence, 48 h; actives 12% (n = 420,000); also: nearly all actives have a fitted effect of over 55% in size
#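 Chicken DT40 Tdp1-/- cells stably complemented with human TDP1 were seeded at 400 cells/well in medium containing 20 nM camptothecin, exposed to pin-transferred compounds, and grown at 37 °C for at least 48 hr. Viability was read as ATP luminescence.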
# VDR inhibitor: inhibitors of human vitamin D receptor; P11473; Potency, µM, most hits filed as inhibitors; VDR-SRC2-3 peptide fluorescence polarization, 2 h; actives 0.93% (n = 400,000)
#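 Fluorescence polarization assay measuring small-molecule disruption of VDR binding to the coregulator peptide SRC2-3. Compounds were pin-transferred (23 nl) into the reagent mix and incubated 2 h at room temperature before reading.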
# TDP1 cell noCPT: qHTS for Inhibitors of human tyrosyl-DNA phosphodiesterase 1 (TDP1): qHTS in cells in absence of CPT; AID 686978, 2013; DT40 Tdp1-/- hTDP1 cells, no CPT, ATP luminescence, 48 h; actives 15% (n = 420,000); Potency, µM (highest dose often 46.2 µM), actives largely listed as inhibitors; also: nearly all actives have a fitted effect of over 55% in size
#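 Chicken DT40 Tdp1-/- cells complemented with human TDP1, screened without camptothecin (DMSO vehicle only), 400 cells/well. Compounds pin-transferred, cells incubated at 37 °C for at least 48 hr. Growth read as ATP-dependent luminescence (CellTiter-Glo, 30 min at RT).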
# PLK1 PBD inh: PLK1 (human) polo-box domain binding inhibition | actives 2.8% (n = 360,000) | AID 720504 | Plk1 PBD binding of FITC phosphopeptide, fluorescence polarization | P53350 | Potency, µM, most hits filed as inhibitors; also: series mostly up to about 57 µM; nearly all actives have a fitted effect of over 65% in size
# A number is an active result; i = inactive; ? = inconclusive; nt = no result shown; [ ] = dose if it differs, or a comment. Calls follow the shape of the dose curve; as a rule, active = well fitted curve in the direction sought with a large enough effect; inconclusive = small, poorly fitted or top-dose-only effect, or another doubt; inactive = no such curve, though single readings can be large; an effect the other way counts as inactive or inconclusive.
SMILES,KAT2A inh,TDP1 block,DT40 TDP1 CPT,VDR inhibitor,TDP1 cell noCPT,PLK1 PBD inh
c1ccc(COc2ccc(-c3sc(Nc4ccccc4)n[n+]3-c3ccccc3)cc2)cc1,i,nt,nt,nt,nt,nt
O=C(c1cccc(F)c1)N1CCC(c2c[nH]c3ccccc23)(c2c[nH]c3ccccc23)CC1,i,i,?,i,?,nt
COc1ccc(NC(=S)N(CCN(C)C)C(C)c2ccco2)cc1Cl (configuration not stated),i,i,i,i,16µM,24µM
COc1ccc(S(=O)(=O)N2CCC[C@H]2C(=O)N2CCC[C@H]2C(=O)NCc2ccccc2)cc1C,nt,nt,?,nt,?,i
CCC(=O)N1CCc2cc(Br)cc(S(=O)(=O)N3CCN(c4ccc(C)cc4)C(C)C3)c21 (configuration not stated),i,i,i,i,i,nt
Cc1nn(-c2ccccc2)c2sc(C(=O)Nc3ccc(Br)cc3)cc12,i,nt,?,i,16µM,nt
CSc1ccc(NC(=O)C2(C)CCN2C(=O)c2sccc2C)cc1 (configuration not stated),nt,nt,?,nt,?,i
COc1ccc(-n2nc(C(=O)NCC(=O)NCCc3ccc(OC)c(OC)c3)c3ccccc3c2=O)cc1Cl,i,i,?,i,13µM,i
CC1CCCN(S(=O)(=O)c2ccc3[nH]c4c(c3c2)CCCC4)C1 (configuration not stated),i,i,20.6µM,i,?,?
Cc1cc(C(=O)Nc2ncn(Cc3ccc(F)cc3)n2)ccc1[N+](=O)[O-],i,nt,i,i,i,i
O=C(NCCCc1nc2ccccc2n1Cc1cccc(Cl)c1)C1CCCCC1,i,i,i,i,?,nt
O=C(C1CCCN(S(=O)(=O)c2ccc(Br)s2)C1)N1CCN(c2ccccc2)CC1 (configuration not stated),i,i,18.4µM,i,13µM,i
COc1ccc(C2=CSC3=NNC4(CCCCC4)NN23)cc1,i,i,i,i,i,i
COc1ccc(OC)c(-n2c(C)ccc2-c2ccc(S(C)(=O)=O)cc2)c1,i,i,18.4µM,i,?,i
O=C(O)Cc1sc(Nc2cccc3ccccc23)nc1-c1ccc(Cl)cc1,i,nt,i,i,i,27µM
O=C(Nc1cc(Cl)cc(Cl)c1)C(NCCO)c1ccccc1 (configuration not stated),?,i,i,i,?,i
CCOCCCNC(=O)c1cc2c(=O)n3cccc(C)c3nc2n1C,i,i,0.58µM,i,0.82µM,i
COc1ccc(C(=O)N2CCCC(O)C2)cc1OC1CCN(C(C)C)CC1 (configuration not stated),i,i,i,i,i,i
CN(C)S(=O)(=O)c1cc(NC(=O)CSc2nn(-c3ccc(Cl)cc3)c(=S)s2)ccc1Cl,i,i,?,i,?,i
COc1ccc(Cn2c(C(=O)O)c(CNCCc3ccccc3Cl)c3ccc(C)cc32)cc1,i,i,?,i,?,nt
CCSc1ncc(Cl)c(C(=O)Nc2ccc(S(=O)(=O)N3CCCCC3)cc2)n1,i,i,20.6µM,i,11.6µM,nt
CC(=O)Nc1ccc(S(=O)(=O)N2CCN(Cc3csc(C)n3)CC2)cc1,i,i,i,i,i,i
N#C/C(=C/c1cccc(O)c1)C(=O)NCc1ccc(Cl)cc1,i,nt,?,?,16.4µM,i
COc1ccccc1N1CCN(c2ncnc3c2cnn3-c2ccc(C)cc2)CC1,i,i,i,i,i,nt
Fc1ccc(-n2c(-c3ccc4ccccc4n3)n[nH]c2=S)cc1,i,i,i,i,i,i
SMILES,KAT2A inh,TDP1 block,DT40 TDP1 CPT,VDR inhibitor,TDP1 cell noCPT,PLK1 PBD inh
CC1CCN(Cc2c(C(=O)N/N=C/c3cc(Cl)ccc3O)nnn2-c2nonc2N)CC1,i,i,4.61µM,i,5.8µM,i
COC(=O)c1ccc(N2CCN(C)CC2)c(NC(=O)COc2ccccc2Cl)c1,i,nt,21µM,i,23µM,i
CCCCC/C=C\C/C=C\C/C=C\C/C=C\CCCC(=O)O[C@@H](CO)COC(=O)CCCCCCCCCCCCCCCCC,i,i,i[4.12 µM],i,i[4.12 µM],nt
OCc1ccc(O)c2ncccc12,i,i,5.17µM,i,5.17µM,i
COc1ccc(CNC(=O)O[C@H]2Cn3c(=O)ccc(=O)n3[C@@H]3CN(S(=O)(=O)c4ccc(C)cc4)C[C@]23O)cc1OC,nt,nt,i,nt,i,i
CCN1CC(CN(C)Cc2cn(-c3ccc(C)cc3)nc2-c2cccc(C)c2)CC1=O (configuration not stated),i,i,?,i,15µM,i
CCCNC(=O)C1(C)CCN(CCOc2ccc(Cl)cc2)C1 (configuration not stated),nt,nt,i,nt,i,i
COc1cc(C(=O)NCc2nnc(SCC(=O)Nc3nc4ccccc4s3)o2)cc(OC)c1OC,i,i,9.2µM,i,10µM,i
O=C1NC(=S)S/C1=C/c1ccc(N2CCOCC2)o1,i,i,?,?,?,i
COc1cc(NC(=O)Nc2ccccc2OC)c(OC)cc1NC(=O)CN1CCCCC1,i,i,?,i,?,i
Cc1cccc(OCC(=O)Nc2c(C(=O)N3CCN(c4ccccc4F)CC3)oc3ccccc23)c1,i,i,?,i,18µM,nt
O=C(N/N=C/c1ccc(F)cc1)c1cc(-c2ccco2)nc2ccccc12,?,nt,11.6µM,i,13µM,?
Cc1[nH][nH]c(=O)c1C(c1ccc(F)cc1)c1c(C)[nH][nH]c1=O,i,nt,i,i,?,?
Cc1[nH][nH]c(=O)c1C(c1cc(Br)ccc1O)c1c(C)[nH][nH]c1=O,i,nt,i,?,?,24µM
CCC1(CC)NC(=O)N(CC(=O)Nc2cccc3ccccc23)C1=O,i,i,i,i,i,i
CCCOc1ccc(CNC(=O)C2CCN(c3nc4ccccc4nc3C(F)(F)F)CC2)cc1,i,i,?,i,?,nt
CC(C)CC1C(=O)N(Cc2cn(CCC3OCCO3)nn2)CCS(=O)(=O)N1Cc1ccc(-c2cccc(N(C)C)c2)cc1 (configuration not stated),nt,nt,?,nt,21µM,i
CCc1ccccc1NC(=O)CSc1nc2c(oc3ccccc32)c(=O)n1-c1ccccc1,i,i,23µM,i,18µM,nt
CC(OC(=O)Cc1n[nH]c(=O)c2ccccc12)C(=O)Nc1cc(Cl)cc(Cl)c1 (configuration not stated),i,i[0.505 µM],?,i,23.1µM,i
CN1CCN(c2ncnc3c2ncn3[C@H]2CN(Cc3ccc(F)cc3)C[C@@H](CO)O2)CC1,nt,nt,?,nt,i,i
c1ccc(-c2ccc3ccccc3n2)cc1,nt,nt,i,i,i,i
COc1ccc([C@]23Cc4cc(C#N)ccc4C(O2)c2c(cc(-c4ccccc4)oc2=O)O3)cc1,i[12.7 µM],nt,nt,nt,nt,nt
